CHRM1 agonist – activates human CHRM1 receptor | P11229 | hit rate 0.33% among 360,000 | activation, % at 3 µM | CHO-K1 hM1, Fluo-8 calcium fluorescence, agonist mode; 0% DMSO, 100% acetylcholine EC100 | AID 588814;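 active = activation above the run's mean compound activation plus 3 SD, cut at about 16% in these data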;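 note: peak over basal fluorescence ratio within a 140 s kinetic read after compound addition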
Target sequence (P11229 whole entry, looked up): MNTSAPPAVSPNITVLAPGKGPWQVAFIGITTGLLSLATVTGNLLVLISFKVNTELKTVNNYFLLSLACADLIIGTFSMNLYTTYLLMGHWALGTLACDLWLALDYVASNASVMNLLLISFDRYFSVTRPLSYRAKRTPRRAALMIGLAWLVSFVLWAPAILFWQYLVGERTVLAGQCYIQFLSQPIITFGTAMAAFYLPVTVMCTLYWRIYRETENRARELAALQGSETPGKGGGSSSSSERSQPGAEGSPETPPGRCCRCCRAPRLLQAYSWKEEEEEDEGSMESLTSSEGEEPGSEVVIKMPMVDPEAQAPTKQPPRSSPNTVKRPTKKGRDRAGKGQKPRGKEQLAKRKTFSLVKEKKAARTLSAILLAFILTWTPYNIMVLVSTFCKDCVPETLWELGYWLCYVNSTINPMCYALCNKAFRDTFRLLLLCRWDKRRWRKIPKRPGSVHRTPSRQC
CHRM1 antagonist – antagonists of human M1 muscarinic receptor. P11229. CHO-K1 hM1, Fluo-8 calcium fluorescence, ACh EC80 antagonist. inhibition, % at 3 µM. hit rate 1.3% among 360,000;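 active = percent inhibition above its own plate's cutoff, namely the mean of that plate's compound wells plus 3 SD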;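 note: peak over basal fluorescence ratio during 140 s after agonist addition; 0% = ACh EC80 plus DMSO and 100% = DMSO alone without agonist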
CHRM1 PAM – positive allosteric modulators of human M1 muscarinic receptor; AID 588819; hit rate 0.088% among 360,000; CHO-K1 hM1, Fluo-8 calcium fluorescence, ACh EC20; 0% = ACh EC20, 100% = maximal ACh; activation, % at 3 µM; in the data active = activation above about 19%, passing the limit was not always enough
M1 ag parental – nonselective activator or artifact in parental CHO-K1 cells; hit rate 0.48% among 360,000; Fluo-8 calcium fluorescence; scaled to maximal ATP response, vehicle zero; activation, % at 3 µM; in the data active = activation above about 15%;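 note: untransfected CHO-K1 host cells lacking M1 receptor as counterscreen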
CHO-K1 Ca antag – counter-screen for M1 antagonists: effect in parental CHO-K1 cells; AID 602250; inhibition, % at 3 µM; hit rate 0.6% among 360,000; ATP-induced calcium, Fluo-8 fluorescence;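 active = inhibition above a per-plate cutoff, the plate's mean sample inhibition plus 3 SD, cut at about 24% in these data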;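 note: 0% = DMSO plus EC80 ATP and 100% = DMSO alone without ATP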
CHO-K1 Ca PAM – nonselective activator or artifact in parental CHO-K1 calcium assay | ATP EC20, Fluo-8 calcium fluorescence; 0% at ATP EC20, 100% at ATP max | activation, % at 3 µM | hit rate 0.02% among 360,000;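 active = activation above the run cutoff, the mean activation of all test compounds plus 3 SD, cut at about 40% in these data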;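 note: peak over basal fluorescence ratio in a 140 s read after ATP addition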
* hit, by the source's call. Hits are enriched below; roughly 2.3% of the tested compounds scored in any of these assays.

CCOC(=O)c1ccc2nc(NC(=O)C(C)C)sc2c1 was read as CHRM1 agonist -0.9, CHRM1 antagonist 12.3, CHRM1 PAM -7.6, M1 ag parental 0.0, CHO-K1 Ca antag 2.2 and CHO-K1 Ca PAM 14.8.
For Cc1cccc(C)c1-n1nnnc1C1c2ccccc2C(=O)N1CCCN1CCOCC1 (stereo unspecified) the results were M1 ag parental 0.2, CHO-K1 Ca antag -18.6 and CHO-K1 Ca PAM 0.5.
`CCCCn1nnnc1C(c1ccccc1OC(F)(F)F)N1CCN(C/C=C/c2ccccc2)CC1` (stereo unspecified) gave CHRM1 agonist -8.0, CHRM1 antagonist 15.6, CHRM1 PAM -24.8, M1 ag parental -0.2, CHO-K1 Ca antag -16.0 and CHO-K1 Ca PAM 0.5.
`Cc1cc(C)c2nc(N3CCC(C(=O)NCCCN4CC(C)CC(C)C4)CC3)sc2c1` (stereo unspecified) gave CHRM1 agonist -9.7, CHRM1 antagonist 81.7*, CHRM1 PAM -27.1, M1 ag parental 2.4, CHO-K1 Ca antag -10.1 and CHO-K1 Ca PAM 27.4.
`COCCN(C(=O)CSc1ccc2c(c1)OCCO2)c1c(N)n(CC(C)C)c(=O)[nH]c1=O` gave CHRM1 agonist 0.8, CHRM1 antagonist -8.6, CHRM1 PAM 11.5, M1 ag parental 2.1, CHO-K1 Ca antag -8.9 and CHO-K1 Ca PAM 20.4.
`CCOC(=O)CC(S(=O)(=O)c1ccccc1)S(=O)(=O)c1ccccc1` gave CHRM1 agonist 4.1, CHRM1 antagonist -13.1, CHRM1 PAM 15.9, M1 ag parental 0.4, CHO-K1 Ca antag 9.7 and CHO-K1 Ca PAM -12.3.
`Cc1ccc(NC(=O)N(CCCN2CCOCC2)Cc2cccs2)cc1C` gave CHRM1 agonist -3.1, CHRM1 antagonist -31.4, CHRM1 PAM 32.4*, M1 ag parental 0.2, CHO-K1 Ca antag -14.4 and CHO-K1 Ca PAM 19.6.
For CCc1nc(N)nc(N)c1-c1ccc(N(C)Cc2ccccc2)c([N+](=O)[O-])c1 the results were CHRM1 agonist 6.2, CHRM1 antagonist 94.8*, CHRM1 PAM -29.6, M1 ag parental 9.0, CHO-K1 Ca antag -10.6 and CHO-K1 Ca PAM 6.5.
`Cc1cc(C)c(NC(=O)C2CCCN2CCO)c(C)c1` (stereo unspecified) gave CHRM1 agonist -5.5, CHRM1 antagonist -10.6, CHRM1 PAM 6.8, M1 ag parental 0.9, CHO-K1 Ca antag -13.0 and CHO-K1 Ca PAM 19.2.
FC(F)(F)c1cccnc1Oc1ccc(C2=NCCS2)cc1 was read as CHRM1 agonist 23.6*, CHRM1 antagonist -6.0, CHRM1 PAM 1.1, M1 ag parental 2.1, CHO-K1 Ca antag -8.8 and CHO-K1 Ca PAM 22.4.
Screening CN1CCN(c2ncnc3c2ncn3[C@H]2CN(Cc3ccc(F)cc3)C[C@@H](CO)O2)CC1 returned CHRM1 agonist -2.9, CHRM1 antagonist 22.5, CHRM1 PAM -8.8, M1 ag parental 0.1, CHO-K1 Ca antag 25.1* and CHO-K1 Ca PAM -12.7.
Screening Cc1nc2ccc(NS(=O)(=O)c3ccc4c(c3)OCCO4)cc2s1 returned CHRM1 agonist 2.8, CHRM1 antagonist 31.2*, CHRM1 PAM -5.9, M1 ag parental 7.2, CHO-K1 Ca antag 22.8 and CHO-K1 Ca PAM -0.7.
O=C(c1cc(COc2cccc(C(F)(F)F)c2)on1)N1CCC(Oc2cccnc2)CC1 was read as CHRM1 agonist 1.6, CHRM1 antagonist 37.2*, CHRM1 PAM -13.7, M1 ag parental 13.7, CHO-K1 Ca antag 24.2* and CHO-K1 Ca PAM -24.8.
CCOc1cc2[nH]c(=O)n(Cc3ccccc3)c(=O)c2cc1OCC was read as CHRM1 agonist -3.6, CHRM1 antagonist 8.5, CHRM1 PAM -0.8, M1 ag parental -0.3, CHO-K1 Ca antag 26.3* and CHO-K1 Ca PAM -7.6.
`O=C(NC1CCCc2c1cnn2-c1cc(F)cc(F)c1)c1ccncc1` (stereo unspecified) gave CHRM1 agonist -4.0, CHRM1 antagonist -10.2, CHRM1 PAM 6.0, M1 ag parental 1.6, CHO-K1 Ca antag -8.1 and CHO-K1 Ca PAM -7.9.
Screening COc1cc2c(cc1OC)-c1nnc(C)n1C1(CCCC1)C2 returned CHRM1 agonist -4.2, CHRM1 antagonist -3.6, CHRM1 PAM 4.1, M1 ag parental -0.5, CHO-K1 Ca antag 26.6* and CHO-K1 Ca PAM -9.3.
For CC1CCN(CC(O)CN2c3ccccc3Sc3ccccc32)CC1 (stereo unspecified) the results were CHRM1 agonist -5.0, CHRM1 antagonist 8.3, CHRM1 PAM -11.3, M1 ag parental 25.5*, CHO-K1 Ca antag 2.1 and CHO-K1 Ca PAM 1.7.
`COc1ccc(NC(=O)c2cccnc2)c(OC)c1` gave CHRM1 agonist -3.8, CHRM1 antagonist 14.7, CHRM1 PAM -8.0, M1 ag parental -0.4, CHO-K1 Ca antag 26.8* and CHO-K1 Ca PAM -12.6.
For COc1ccc(-n2nnc3c(=O)n(CC(=O)N4CCCc5ccccc54)cnc32)cc1 the results were CHRM1 agonist -1.1, CHRM1 antagonist 0.9, CHRM1 PAM -1.6, M1 ag parental 0.3, CHO-K1 Ca antag 12.3 and CHO-K1 Ca PAM 3.0.
`CCN(CC)CCNC(=O)c1ccc(NC(=O)c2cn(-c3ccccc3)nc2-c2cccs2)cc1` gave CHRM1 agonist -9.4, CHRM1 antagonist 61.2*, CHRM1 PAM -27.8, M1 ag parental 2.5, CHO-K1 Ca antag -3.5 and CHO-K1 Ca PAM 25.0.
Screening CC(=O)N/C(=C\c1ccccc1)C(=O)OCc1cccc(S(=O)(=O)N(C)C)c1 returned CHRM1 agonist -1.7, CHRM1 antagonist 2.5, CHRM1 PAM -5.7, M1 ag parental 15.5*, CHO-K1 Ca antag -3.2 and CHO-K1 Ca PAM -4.9.
`O=C(COC(=O)Cc1ccc(F)cc1)NC1CCS(=O)(=O)C1` (stereo unspecified) gave CHRM1 agonist 0.6, CHRM1 antagonist -8.3, CHRM1 PAM 5.4, M1 ag parental 0.6, CHO-K1 Ca antag -1.1 and CHO-K1 Ca PAM -6.9.
`O=C(Nc1ccc(Cl)c(Cl)c1)c1ccc(Cl)c(Cl)c1` gave CHRM1 agonist -4.1, CHRM1 antagonist 37.2*, CHRM1 PAM -24.1, M1 ag parental 7.8, CHO-K1 Ca antag 15.6 and CHO-K1 Ca PAM -22.2.
Cc1ccc(NC(=O)C2CCN(S(=O)(=O)c3cc([N+](=O)[O-])ccc3Cl)CC2)nc1 was read as CHRM1 agonist -1.5, CHRM1 antagonist 41.6*, CHRM1 PAM -19.4, M1 ag parental 14.5, CHO-K1 Ca antag 16.5 and CHO-K1 Ca PAM -14.6.
Screening CN(C)c1nc(N(C)C)nc(N2CCCCC2)n1 returned CHRM1 agonist -5.0, CHRM1 antagonist 21.5*, CHRM1 PAM -1.1, M1 ag parental -0.4, CHO-K1 Ca antag 11.6 and CHO-K1 Ca PAM -3.9.
CCn1c(CCn2ccnc2C)n[nH]c1=S was read as CHRM1 agonist 27.9*, CHRM1 antagonist 30.1, CHRM1 PAM -15.9, M1 ag parental 0.8, CHO-K1 Ca antag -17.7 and CHO-K1 Ca PAM 6.4.

Screening results (PubChem)
